# NS1 function inh: qHTS Assay for Inhibitors of Influenza NS1 Protein Function; Potency, µM (doses to about 46.1 µM), inactives show at the top dose activity, positive = more growth; hit rate 0.4% among 270,000; calls by dose curve; also: potency is read from the fitted curve at half-maximal effect; actives are rising curves; nearly all actives have a fitted effect of over 50% in size
#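 In this qHTS, NS1 from influenza A is expressed in budding yeast, where it slows growth. Cells are switched from glucose to 2% galactose medium (pH 6.0, -URA), treated with compound, and growth recovery is read at OD600.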
# LmPK inh: qHTS Assay for Inhibitors of Leishmania Mexicana Pyruvate Kinase (LmPK). Q27686. purified LmPK, Kinase-Glo ATP luminescence, 1 h. Potency, µM (titrated, usually from 57.5 µM), for inactives: at the highest dose activity change, negative = inhibition, most hits filed as inhibitors. hit rate 0.37% among 290,000. AID 1721, 2009; also: potency is read from the fitted curve at half-maximal effect; % is scaled to controls: 0 for no effect and ±100 for the full control effect
#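 0.1 nM LmPK, 0.5 mM PEP, 0.1 mM ADP; 50 mM imidazole pH 7.2, 7 mM MgCl2, 50 mM KCl; 1 h RT. Kinase-Glo luminescence readout, normalized to no-enzyme (full inhibition) and uninhibited wells.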
# Giardia FBPA inh-1: qHTS Assay for Inhibitors of Fructose-1,6-bisphosphate Aldolase from Giardia Lamblia. A8B2U2. purified Giardia FBPA. Potency, µM (titrated, usually from 59.6 µM), for inactives: at the top dose activity, negative = inhibition, hits mostly inhibitors. hit rate 0.71% among 290,000; also: potency is read from the fitted curve at half-maximal effect; % is scaled to controls: 0 for no effect and ±100 for the full control effect; nearly all actives have a fitted effect of over 55% in size
#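 Giardia FBPA (40 nM reagent) was preincubated 10 min at RT with compound (up to 57.5 uM final), then substrate plus GAPDH/TPI/NAD/arsenate coupling system with diaphorase/resazurin was added; resorufin fluorescence (525/598 nm) was read after 20 min.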
# Shiga inhibitor: A qHTS for Small Molecule Inhibitors of Shiga Toxin; hit rate 9.2% among 290,000; AID 2315, 2010; Vero cells, Shiga toxin protein synthesis inhibition reporter; inhibition, % at 38.7 µM; in the data active = inhibition mostly above about 28%, no sharp cut-off; inactive = mostly below about 43%; also: 0% is about no effect
# CHX counter: Cycloheximide Counterscreen for Small Molecule Inhibitors of Shiga Toxin; cell reporter, cycloheximide protein synthesis inhibition counterscreen; AID 2314, 2010; hit rate 12% among 300,000; max response, %; in the data active = max response mostly above about 13%, no sharp cut-off; inactive = mostly below about 14%; also: read at 38.3 µM for the half of the compounds with a filed dose; 0% is about no effect
# Giardia growth: qHTS Assay for Inhibitors of Fructose-1,6-bisphosphate Aldolase from Giardia Lamblia: Giardia lamblia growth inhibition; hit rate 5% among 1,500; shares compounds with Giardia FBPA inh-1; Potency, µM (top dose mostly 57.5 µM), inactives show top-dose activity change, negative = inhibition, most hits filed as inhibitors; Giardia lamblia trophozoite growth inhibition;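 also: potency is read from the fitted curve at half-maximal effect; trophozoites exposed to compound for 48 h at 37 °C; % is scaled to controls: 0 for no effect and ±100 for the full control effect; nearly all actives have a fitted effect of over 70% in size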
# Mammal cell tox: qHTS Assay for Inhibitors of Fructose-1,6-bisphosphate Aldolase from Giardia Lamblia: Mammalian cellular toxicity; hit rate 4% among 1,500; Potency, µM (highest dose often 57.5 µM), inactives show at the highest dose viability change, negative = toxicity, hits mostly inhibitors; mammalian cell viability counter-screen, qHTS; shares compounds with Giardia FBPA inh-1;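 also: Chinese hamster ovary cells used as mammalian cytotoxicity surrogate; viability measured as cellular ATP by luminescence; potency is read from the fitted curve at half-maximal effect; compound exposure lasted 48 h before reading; % is scaled to controls: 0 for no effect and ±100 for the full control effect; nearly all actives have a fitted effect of over 60% in size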
# Giardia FBPA inh-2: qHTS Assay for Inhibitors of Fructose-1,6-bisphosphate Aldolase from Giardia Lamblia: Primary screen confirmation | shares compounds with Giardia FBPA inh-1 | purified Giardia aldolase enzyme activity, qHTS | Potency, µM (series often up to 57.5 µM), without a hit: top-dose activity change, negative = inhibition, actives largely listed as inhibitors | hit rate 5% among 1,500; also: potency is read from the fitted curve at half-maximal effect; % is scaled to controls: 0 for no effect and ±100 for the full control effect; nearly all actives have a fitted effect of over 45% in size
# Rabbit FBPA inh: qHTS Assay for Inhibitors of Fructose-1,6-bisphosphate Aldolase from Giardia Lamblia: Rabbit FBPA Selectivity; shares compounds with Giardia FBPA inh-1; Rabbit muscle FBPA enzyme inhibition, selectivity counter-screen; Potency, µM (highest dose often 57.5 µM), for inactives: top-dose activity, negative = inhibition, usual class: inhibitors; hit rate 4% among 1,500; also: potency is read from the fitted curve at half-maximal effect; % is scaled to controls: 0 for no effect and ±100 for the full control effect; nearly all actives have a fitted effect of over 60% in size
# Target sequence (P00883 whole entry, looked up): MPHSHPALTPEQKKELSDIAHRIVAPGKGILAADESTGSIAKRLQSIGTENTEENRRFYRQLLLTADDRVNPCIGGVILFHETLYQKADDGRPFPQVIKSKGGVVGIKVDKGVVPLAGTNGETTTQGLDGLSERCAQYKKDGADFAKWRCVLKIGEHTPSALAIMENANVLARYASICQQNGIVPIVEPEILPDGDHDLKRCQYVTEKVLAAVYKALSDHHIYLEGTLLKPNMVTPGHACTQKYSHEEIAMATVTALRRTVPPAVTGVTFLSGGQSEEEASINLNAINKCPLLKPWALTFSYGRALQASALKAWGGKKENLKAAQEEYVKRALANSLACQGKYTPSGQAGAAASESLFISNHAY
# GAPDH coupling: qHTS Assay for Inhibitors of Fructose-1,6-bisphosphate Aldolase from Giardia Lamblia: Coupling assay counterscreen confirmation | shares compounds with Giardia FBPA inh-1 | GAPDH coupling enzyme counterscreen, biochemical, qHTS | Potency, µM (highest dose often 57.5 µM), for the others: at the top dose activity change, negative = inhibition, hits mostly inhibitors | hit rate 6% among 1,500 | AID 2795, 2010; also: potency is read from the fitted curve at half-maximal effect; % is scaled to controls: 0 for no effect and ±100 for the full control effect; nearly all actives have a fitted effect of over 55% in size
# * = called active by the depositor; ? = inconclusive; nt = no result given; [ ] = another dose, or the depositor's remark. Only some compounds are listed: those with a hit (about 14% of all), similar ones and a draw of the others. Unless noted, calls follow the shape of the dose curve; as a rule, active = well fitted curve in the direction sought with a large enough effect; inconclusive = small, poorly fitted or top-dose-only effect, or another doubt; inactive = no such curve, though single readings can be large; an effect the other way counts as inactive or inconclusive.
SMILES,NS1 function inh,LmPK inh,Giardia FBPA inh-1,Shiga inhibitor,CHX counter,Giardia growth,Mammal cell tox,Giardia FBPA inh-2,Rabbit FBPA inh,GAPDH coupling
Cc1snnc1C(=O)NC(=S)Nc1ccccc1,-8%,2%,13µM*,4,-2,26%,10%,4%,16%,2%
N#Cc1ccsc1NC(=O)c1ccccn1,-33%,-6%,20µM*,12,19,10µM*,-8%,-11%,-2%,-6%
O=c1c2sccc2[nH]c(=S)n1-c1ccccc1,6%,-21%,18µM*,-3,1,?,1%,-4%,-4%,4%
CCN(CC1CCCO1)C(=O)c1cc(COc2ccc(F)cc2F)on1 (centres undefined),-2%,1%,1%,17,7,nt,nt,nt,nt,nt
CCC1CCCCN1S(=O)(=O)c1ccc2c(c1)CCN2C(C)=O (centres undefined),8%,8%,0%,-6,-4,nt,nt,nt,nt,nt
O=c1ccc2c(-c3ccccc3)c3ccc(O)cc3oc-2c1,-1%,-5%,14µM*,4,-5,?,5%,-23%,-5%,-9%
CC(C)C(=O)NC(=S)Nc1nnn(C)n1,12%,1%,3.2µM*,-4,-3,?,0%,-1%,7%,6%
O=C(O)CCC(=O)c1ccc2sc3ccccc3c2c1,-30%,nt,nt,nt,nt,nt,nt,nt,nt,nt
COc1ccccc1OCc1nn[nH]n1,8%,-6%,32µM*,-4,1,?,18%,-3%,12%,-9%
O=S1(=O)c2cccc3cccc(c23)N1CCCN1CCN(c2ccc(F)cc2)CC1,nt,nt,-5%,-9,5,nt,nt,nt,nt,nt
O=C(O)/C=C/c1ccc(O)c(O)c1,2%,7%,?,8,3,nt,nt,nt,nt,nt
C=CCn1c(SCC(=O)c2ccc(O)c(O)c2)nnc1-c1cccnc1,5%,9%,16µM*,1,-1,27%[10.4 µM],23%,-25%,-20%,-4%
COc1ccccc1C(=O)OC(C)CN1CCN(C)CC1 (centres undefined),5%,-3%,32µM*,-10,-1,-5%[10.4 µM],3%,6%,2%,-12%
O=C(NNC(=S)Nc1ccc(Cl)c(Cl)c1)c1cccc([N+](=O)[O-])c1,-33%,7%,8%,10,2,nt,nt,nt,nt,nt
CC(C)(C)OC(=O)CNC(=O)c1nc[nH]c1C(=O)NCc1ccccc1,5%,-4%,-25%,-4,0,nt,nt,nt,nt,nt
O=C1CN(S(=O)(=O)c2ccc3c(c2)OCCO3)CCN1S(=O)(=O)c1c(F)cccc1F,nt,nt,nt,-8,-8,nt,nt,nt,nt,nt
Cn1cnnc1SCC(=O)Nc1ccc(S(N)(=O)=O)cc1,7%,-4%,-2%,-6,2,nt,nt,nt,nt,nt
CN1CCc2c1nc1ccccc1c2NC(=O)CN1CCCC1,9%,-3%,18µM*,-4,0,-4%[10.4 µM],-6%,10%,3%,7%
